From PubChem BioAssay AID1159580 (chemical genetic matrix, 2015)
Screen size: about 5,500 compounds; about 2,000 (36%) were called active. About 18% were inconclusive and are not listed. No stated cut-off is given here; in the data, active means normalized growth mostly below about 0.91 (no sharp cut-off); inconclusive means no clear call, values can overlap the other calls; inactive means mostly above about 0.92. Some of the results follow.

Assay: chemical genetic growth profiling, strain panel (AID 1159580);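 further: tested at 20 µM; growth read once vehicle control cultures reached saturation at 30 °C; 1 = growth at the plate median or of vehicle wells; lower values mean less growth of the strain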
Conditions: S. cerevisiae deletion strains, growth OD

Measured: normalized growth

C[C@]12CCC3C(CC[C@H]4C[C@H](O)CC[C@]34C)C1CC[C@@H]2O (some centres not stated)
active: locus YBR021W, strain FUR4, active compounds read low 0.803 | locus YDR162C, strain NBP2, active compounds read low 0.628 | locus YDR502C, strain sam2, active compounds read low 0.899 | locus YGL078C, strain dbp3, active compounds read low 0.844 | locus YGL248W, strain PDE1, active compounds read low 0.882 | locus YGR135W, strain pre9, active compounds read low 0.858 | locus YGR252W, strain gcn5, active compounds read low 0.756 | locus YJL095W, strain BCK1, active compounds read low 0.721 | locus YKL009W, strain mrt4, active compounds read low 0.813 | locus YKR001C, strain vps1, active compounds read low 0.83 | locus YLR039C, strain RIC1, active compounds read low 0.538 | locus YLR262C, strain YPT6, active compounds read low 0.421 | locus YLR330W, strain CHS5, active compounds read low 0.891 | locus YNL298W, strain CLA4, active compounds read low 0.893 | locus YNL307C, strain MCK1, active compounds read low 0.885 | locus YNR052C, strain pop2, active compounds read low 0.884 | locus YOR184W, strain ser1, active compounds read low 0.82 | locus YPR163C, strain tif3, active compounds read low 0.844
inactive: locus YBR229C, strain ROT2, active compounds read low 1.01 | locus YCL029C, strain bik1, active compounds read low 0.948 | locus YDL035C, strain GPR1, active compounds read low 0.883 | locus YDL074C, strain BRE1, active compounds read low 0.929 | locus YDL101C, strain DUN1, active compounds read low 0.938 | locus YDL185W, strain tfp1, active compounds read low 0.978 | locus YDL192W, strain arf1, active compounds read low 0.965 | locus YDR101C, strain arx1, active compounds read low 0.991 | locus YDR318W, strain mcm21, active compounds read low 0.948 | locus YDR388W, active compounds read low 0.994 | locus YER110C, active compounds read low 1.01 | locus YER155C, strain BEM2, active compounds read low 1.01 | locus YER167W, strain BCK2, active compounds read low 1.02 | locus YGL086W, strain mad1, active compounds read low 0.951 | locus YGR078C, strain PAC10, active compounds read low 0.908 | locus YHR079C, strain IRE1 (second series), active compounds read low 1.01 | locus YHR094C, strain hxt1, active compounds read low 1 | locus YHR129C, strain ARP1, active compounds read low 0.968 | locus YHR200W, strain rpn10, active compounds read low 0.987 | locus YIL066C, strain RNR3, active compounds read low 1 | locus YIL073C, strain SPO22, active compounds read low 0.875 | locus YIL125W, strain kgd1, active compounds read low 0.993 | locus YIR030C, strain dcg1, active compounds read low 0.991 | locus YJL134W, strain LCB3, active compounds read low 1.01 | locus YJL168C, strain set2, active compounds read low 1 | locus YJL187C, strain SWE1 (second series), active compounds read low 0.882 | locus YJR075W, strain HOC1, active compounds read low 0.981 | locus YKL068W, active compounds read low 0.988 | locus YKL085W, strain MDH1 (second series), active compounds read low 1.01 | locus YKL085W, strain MDH1, active compounds read low 1.01 | locus YKL190W, strain CNB1, active compounds read low 1.02 | locus YLR058C, strain SHM2, active compounds read low 0.944 | locus YLR102C, strain apc9, active compounds read low 1 | locus YLR268W, strain sec22, active compounds read low 0.974 | locus YLR342W, strain FKS1 (second series), active compounds read low 0.814 | locus YLR371W, strain rom2, active compounds read low 1.05 | locus YLR418C, strain cdc73, active compounds read low 0.894 | locus YML016C, strain PPZ1, active compounds read low 0.989 | locus YML032C, strain rad52, active compounds read low 0.924 | locus YML124C, strain tub3, active compounds read low 1.01 | locus YMR078C, strain ctf18, active compounds read low 0.988 | locus YMR223W, strain ubp8, active compounds read low 0.936 | locus YMR307W, strain GAS1, active compounds read low 0.798 | locus YNL067W, strain RPL9B, active compounds read low 0.876 | locus YNL233W, strain BNI4, active compounds read low 0.904 | locus YNL250W, strain rad50, active compounds read low 0.912 | locus YNL271C, strain bni1, active compounds read low 0.942 | locus YOL006C, strain TOP1, active compounds read low 0.926 | locus YOL012C, strain htz1 1.56 | locus YOL147C, strain pex11, active compounds read low 1.01 | locus YOR061W, strain CKA2, active compounds read low 0.985 | locus YOR069W, strain VPS5, active compounds read low 0.957 | locus YOR136W, strain idh2, active compounds read low 0.984 | locus YOR144C, strain elg1, active compounds read low 0.994 | locus YOR316C, strain cot1, active compounds read low 0.992 | locus YPR119W, strain clb2, active compounds read low 0.992 | locus YPR141C, strain kar3, active compounds read low 1.02 | locus YPR167C, strain met16, active compounds read low 0.956 | strain wtn01, active compounds read low 0.961
